Bioassay records (PubChem)
A selection: hits, their analogues and other compounds. The true share with any hit is near 3.1%.
UHRF1 binding = blocks human UHRF1 binding to methylated DNA; Q96T88; UHRF1 binding to methylated oligo, TR-FRET; inhibition, % at 4.4 µM; 0.75% of 370,000 active; AID 687016; in the data active means inhibition above about 21%;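 further: UHRF1 SRA domain binding a hemimethylated CpG hairpin DNA probe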
LEDGF integ inh = blocks HIV-1 LEDGF/p75-dependent DNA integration | TR-FRET IN-LEDGF/p75 DNA integration, Eu/Cy5 | inhibition, % at 3.7 µM | 0.64% of 370,000 active | AID 743269;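 active means inhibition above the screen-wide mean plus 3 SD, cut at about 13% in these data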;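 further: signal is the Cy5 over europium emission ratio at 671 and 618 nm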
MBD2 inh = MBD2-methylated oligo binding inhibition | Q9UBB5 | 0.31% of 370,000 active | TR-FRET, MBD2 binding to methylated oligonucleotide | inhibition, % at 4.4 µM; in the data active means inhibition above about 13%
Rin1-Abl PPI inh = blocks binding of human Rin1 to Abl; TR-FRET Rin1/Abl binding, biochemical; inhibition, % at 7.35 µM; AID 588664; P00519+Q13671; 0.4% of 360,000 active; in the data active means inhibition above about 5%, passing the limit was not always enough
Neddyl block = blocks human cullin neddylation; calls only at 25 µM; 0.58% of 360,000 active; TR-FRET cullin neddylation, biochemical; P61081+Q13564; AID 651699; in the data active means inhibition above about 36%
KLK7 zymogen act = activators of human kallikrein-7 zymogen. P49862. purified proKLK7, EDANS-DABCYL substrate fluorescence; 100% is mature enzyme control, 0% vehicle. activation, % at 7 µM. 0.9% of 370,000 active;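 active means activation above the mean of all tested compounds plus 3 SD, computed per campaign excluding outliers beyond control limits, cut at about 13% in these data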
Rin1-Abl confirm = confirmation of inhibitors of human Rin1-Abl interaction; inhibition, % at 7.35 µM; shares compounds with Rin1-Abl PPI inh; TR-FRET Rin1-Abl binding, purified proteins; 49% of 1,300 active; in the data active means inhibition above about 6.5%
GFP quench = counter-screen for Rin1-Abl inhibitors: GFP fluorescence quenchers; 8.5% of 1,300 active; inhibition, % at 6.75 µM; shares compounds with Rin1-Abl PPI inh; AID 602125; inhibitors/quenchers counterscreen; in the data active means inhibition above about 6.5%;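 further: ABL1-eGFP fusion protein alone without its partner RIN1-SBP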
GFP quench dose = quenches GFP in dose response, Rin1-Abl counter-screen. shares compounds with Rin1-Abl PPI inh. GFP fluorescence interference/quenching counterscreen. IC50, µM. 230 tested, under 10 active. AID 602182; call rule not given here;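 further: ABL1-eGFP fusion protein alone without its RIN1 binding partner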
KLK7 act conf = proKLK7 activation, confirmation; shares compounds with KLK7 zymogen act; purified proKLK7, EDANS-DABCYL substrate fluorescence; scaled: vehicle 0, mature enzyme 100; activation, % at 7 µM; 68% of 3,200 active;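 active means activation, as change over the incubation, above the mean of all tested compounds plus 3 SD, cut at about 13% in these data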
EDANS-DABCYL int = optically interferes with EDANS-DABCYL signal, flagging KLK7 hits | shares compounds with KLK7 zymogen act | EDANS-DABCYL substrate fluorescence interference, no enzyme, 4 h; solvent 0%, active enzyme control 100% | activation, % at 7 µM | 80% of 3,200 active | AID 686952;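 active means activation above the all-compound mean plus 3 SD, ignoring values outside control-based bounds, cut at about 4.8% in these data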;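 further: value is the 4 h activation minus the activation read at time zero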
UHRF1 ctr MBD2 = inhibits human UHRF1 binding to methylated oligonucleotide, MBD2 counter-screen | shares compounds with MBD2 inh | TR-FRET | inhibition, % at 4.4 µM | 25% of 1,000 active | AID 720530; in the data active means inhibition above about 21%;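 further: UHRF1 SRA domain binding a labeled hemimethylated CpG hairpin DNA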
MBD2 confirm = confirmation of human MBD2-DBD methylated oligonucleotide binding inhibitors. TR-FRET MBD2-DBD binding to methylated oligonucleotide. 26% of 1,000 active. shares compounds with MBD2 inh. inhibition, % at 4.4 µM
IN multimer up = HIV-1 integrase multimerization activation, counter-screen; shares compounds with LEDGF integ inh; TR-FRET HIV-1 integrase multimerization, biochemical; activation, % at 7.7 µM; 17% of 2,000 active; AID 1053131; in the data active means activation above about 8.9%
TRFRET interf = TR-FRET optical interference, LEDGF/p75 integration counter-screen. shares compounds with LEDGF integ inh. TR-FRET optical interference counterscreen, HIV-1 IN multimerization. inhibition, % at 7.7 µM. 2,000 tested, under 10 active;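 active means inhibition above the mean over all tested compounds plus 3 SD, which no compound reached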
LEDGF integ conf = LEDGF/p75-dependent HIV-1 integration inhibition, confirmation; shares compounds with LEDGF integ inh; TR-FRET LEDGF/p75-dependent HIV-1 integration, biochemical; inhibition, % at 3.7 µM; 36% of 2,000 active; AID 1053136
A number is an active result; . = inactive; / = no result given; ! = a repeat was not active. Unless noted, no stated cut-off is given here; in the data, active means inhibition above about 14%; inactive means the rest.

SMILES | UHRF1 binding | LEDGF integ inh | MBD2 inh | Rin1-Abl PPI inh | Neddyl block | KLK7 zymogen act | Rin1-Abl confirm | GFP quench | IN multimer up | TRFRET interf | LEDGF integ conf | others
COC(=O)[C@]12C[C@H](CC(=O)NCc3ccc(C)o3)C(=O)N(Cc3ccc(Cl)cc3Cl)C1=C[C@H](COCc1ccccc1)O[C@@H]2C | . | . | . | / | / | . | / | / | / | / | /
CCOc1ccccc1NC(=O)c1nnn(CC(=O)Nc2cc(C)cc(C)c2)c1N | . | . | . | . | / | . | / | / | / | / | /
Cc1nc(N2CCCCC2)nc(N2CCCCC2)c1C=O | . | . | . | . | . | . | / | / | / | / | /
COc1cccc2c1C(=O)c1c(O)c3c(c(O)c1C2=O)C[C@](O)(C(C)=O)C[C@H]3O[C@@H]1C[C@@H](N)[C@@H](O)[C@@H](C)O1 | 93 | . | 112 | . | . | . | / | / | / | / | / | UHRF1 ctr MBD2=101;MBD2 confirm=111
Oc1ccc(/C=N/N2CCCCC2)c(O)c1O | . | 28 | . | 25 | . | . | 32 | . | . | . | 25 | GFP quench dose=.
COc1ccc(C2C3=C(CC(C)(C)CC3=O)Oc3ncn(CCO)c(=N)c32)cc1OC (stereo not drawn) | . | . | 49 | 14 | . | . | . | . | / | / | / | UHRF1 ctr MBD2=.;MBD2 confirm=.
O=c1c(-c2ccccc2)coc2c(CN3CCCC3)c(O)ccc12 | . | . | . | 5.9 | / | 67 | . | . | / | / | / | KLK7 act conf=39;EDANS-DABCYL int=49
CC(C)NC(=O)C1CCN(C2CCN(Cc3ccc4cccc(F)c4n3)CC2)CC1 | . | . | . | . | . | . | / | / | / | / | /
Cc1[nH]n(-c2ccccc2)c(=O)c1C(c1ccc(C(=O)O)cc1)c1c(C)[nH]n(-c2ccccc2)c1=O | . | 34.4 | 19.7 | 16.7 | . | . | . | . | . | . | 14.2 | UHRF1 ctr MBD2=.;MBD2 confirm=.
COc1ccc(OC)c(C(c2c(C)[nH][nH]c2=O)c2c(C)[nH][nH]c2=O)c1 | . | . | . | 7.9 | . | 13 | . | . | / | / | / | KLK7 act conf=20;EDANS-DABCYL int=20
CCC(C)C(CO)NCCCn1cnc2c(SC)ncnc21 (stereo not drawn) | . | . | . | . | . | . | / | / | / | / | /
Oc1ccc(/C=N/N2CCOCC2)c(O)c1O | . | 52 | . | 30 | . | . | 33 | . | . | . | 18 | GFP quench dose=.
O=C(NCC1OCCc2ccccc21)c1ccc(NC(=O)c2ccc(Cl)cc2Cl)cc1 (stereo not drawn) | . | . | . | . | . | . | / | / | / | / | /
CN1C2=N[C@@H](c3cccc(C(F)(F)F)c3)CC(=O)N2/C(=C\c2ccccc2)[C@H]1c1ccccc1 | 51 | 16 | 31 | / | / | / | / | / | 20 | . | . | UHRF1 ctr MBD2=29;MBD2 confirm=23
